Data as given in PubChem BioAssay (Tox21).
Active and inactive are the calls of the source. Entries that show only a call come without a potency. Unless noted, the call rests on the fitted dose curve; in most records, active means well fitted curve in the direction sought with a large enough effect in the repeat runs; inconclusive means weak or mixed curves; inactive means no such curve, though single readings can be large; an effect the other way counts as inactive or inconclusive.

Tests used:
[1] = qHTS assay for small molecule agonists of the p53 signaling pathway (AID 651631; calls by dose curve; further: nearly all actives have a fitted effect of over 15% in size)
In short: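 Read-out is beta-lactamase FRET fluorescence measured 2 h after substrate addition at room temperature, in HCT-116 cells with a p53 response element-driven reporter exposed to compounds for 16 h at 37 °C.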

[2] = qHTS assay for small molecule agonists of the p53 signaling pathway - cell viability (AID 651633; calls by dose curve; further: nearly all actives have a fitted effect of over 30% in size; further: potency means the concentration at half of the fitted maximal effect)
In short: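 Viability counter-read: CellTiter-Glo luminescence (30 min, room temperature) in the same p53RE-bla plates. These plates had been exposed to compounds for 16 h at 37 C.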

[3] = qHTS assay to test for compound auto fluorescence at 460 nm (blue) in HEK293 cell free culture (AID 720681)
In short: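 Blue fluorescence (Ex 405/Em 460 nm, triamterene-equivalent) was read immediately after pin transfer of compound or DMSO into medium (DMEM, 10% FBS) without cells.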

[4] = qHTS assay to test for compound auto fluorescence at 590 nm (red) in HEK293 cell free culture (AID 720683)
In short: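 Red-channel autofluorescence of compounds in culture medium (DMEM, 10% FBS), no cells, measured at 540/590 nm. Rose Bengal sodium is the reference fluorophore for equivalence.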

[5] = qHTS assay for identifying genotoxic compounds that show differential cytotoxicity against isogenic chicken DT40 cell lines with known DNA damage response pathways - wild type cell line (AID 743012); further: nearly all actives have a fitted effect of over 60% in size; further: potency means the concentration at half of the fitted maximal effect
In short: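 Luminescent ATP viability signal (CellTiter-Glo, 30 min RT) recorded after wild type DT40 cells were incubated with compounds for 40 h at 37 C/5% CO2.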

[6] = qHTS assay to identify small molecule antagonists of the androgen receptor (AR) signaling pathway - cell viability counter screen (AID 743033; further: nearly all actives have a fitted effect of over 45% in size; further: potency means the concentration at half of the fitted maximal effect)
[7] = qHTS assay to identify small molecule antagonists of the androgen receptor (AR) signaling pathway using the MDA cell line - cell viability counter screen (AID 743041; further: nearly all actives have a fitted effect of over 45% in size)
In short: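 Using the breast carcinoma line MDA-kb2 AR-luc, test chemicals were co-incubated with R1881 for 16 h; CellTiter-Fluor reagent, added at 15.5 h, provided a fluorescence measure of live cells.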

[8] = qHTS assay to identify small molecule antagonists of the thyroid receptor (TR) signaling pathway - cell viability counter screen (AID 743064); further: nearly all actives have a fitted effect of over 50% in size; further: potency means the concentration at half of the fitted maximal effect
In short: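 Fluorescence from CellTiter-Fluor, added after 23.5 h exposure at 37 °C, reported viability of GH3.TRE-Luc cells co-treated with compound and 1 nM T3. Measured in the same wells as the luciferase TR readout.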

[9] = test system: thyroid hormone receptor (rat, GH3 cells); assay: qHTS assay to identify small molecule agonists of the thyroid receptor (TR) signaling pathway (AID 743066; calls by dose curve)
[10] = qHTS assay to identify small molecule antagonists of the estrogen receptor alpha (ER-alpha) signaling pathway - cell viability counter screen (AID 743074; calls by dose curve;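 further: HEK293 cells carrying ER-alpha-UAS-bla reporter stimulated with 17beta-estradiol; nearly all actives have a fitted effect of over 45% in size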)
[11] = qHTS assay to identify small molecule antagonists of the estrogen receptor alpha (ER-alpha) signaling pathway using the BG1 cell line - cell viability counter screen (AID 743081);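 further: compound given together with 17beta-estradiol as the ER stimulus; series mostly up to about 70 µM; nearly all actives have a fitted effect of over 45% in size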
[12] = qHTS assay to identify small molecule that activate the aryl hydrocarbon receptor (AhR) signaling pathway - cell viability counter screen (AID 743086); further: nearly all actives have a fitted effect of over 45% in size; further: potency means the concentration at half of the fitted maximal effect
In short: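 Cytotoxicity counter screen: CellTiter-Fluor signal (30 min, 37 C) in 4000 HepG2 cells/well carrying the DRE-luciferase reporter, following 24 h compound exposure at 37 C.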

[13] = molecular target: Peroxisome proliferator-activated receptor gamma (Homo sapiens) (UniProt P37231); assay: qHTS assay to identify small molecule agonists of the peroxisome proliferator-activated receptor gamma (PPARg) signaling pathway (AID 743094; active means well fitted activation curve with a large enough effect in the signal ratio in the repeat runs, not every such curve was filed as active; inconclusive means weak or mixed curves, or effect the other way; inactive means no such curve, though single readings can be large or run the other way; the % refers to the signal ratio)
In short: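 Reporter activation was scored by fluorescence of cleaved LiveBLAzer B/G substrate (1 h, room temperature) in PPARg-bla HEK293H cells previously treated 17 h at 37C with DMSO-dissolved compounds.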

[14] = qHTS assay for identifying genotoxic compounds that show differential cytotoxicity against isogenic chicken DT40 cell lines with known DNA damage response pathways - Rad54/Ku70 mutant cell line (AID 743015); further: nearly all actives have a fitted effect of over 60% in size; further: potency means the concentration at half of the fitted maximal effect
[15] = qHTS assay to identify small molecule antagonists of the thyroid receptor (TR) signaling pathway (AID 743065); further: nearly all actives have a fitted effect of over 55% in size; further: potency means the concentration at half of the fitted maximal effect
In short: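 Antagonism measured as loss of luciferase signal in GH3 cells stably carrying a TRE-luciferase reporter, co-treated with compound and T3 (1 nM final) for 23.5 h at 37 C. Viability was read in the same well by CellTiter-Fluor.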

[16] = qHTS assay for identifying genotoxic compounds that show differential cytotoxicity against isogenic chicken DT40 cell lines with known DNA damage response pathways - Rev3 mutant cell line (AID 743014); further: nearly all actives have a fitted effect of over 55% in size; further: potency means the concentration at half of the fitted maximal effect
[17] = molecular target: Estrogen receptor (Homo sapiens) (UniProt P03372); assay: qHTS assay to identify small molecule agonists of the estrogen receptor alpha (ER-alpha) signaling pathway (AID 743075; calls by dose curve;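 further: HEK293 GripTite cells with ER-alpha and UAS-driven beta-lactamase reporter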; further: potency means the concentration at half of the fitted maximal effect)
[18] = molecular target: Estrogen receptor (Homo sapiens) (UniProt P03372); assay: qHTS assay to identify small molecule agonists of the estrogen receptor alpha (ER-alpha) signaling pathway using the BG1 cell line (AID 743079); further: nearly all actives have a fitted effect of over 20% in size; further: potency means the concentration at half of the fitted maximal effect
[19] = molecular target: Nuclear receptor subfamily 1 group I member 2 (Homo sapiens) (UniProt O75469); assay: CYP3A4 induction through human pregnane X receptor (PXR) by small molecules, qHTS assay (AID 1346984); further: nearly all actives have a fitted effect of over 40% in size; further: potency means the concentration at half of the fitted maximal effect
In short: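 Induction measured in HepG2-based DPX-2 cells co-expressing human PXR and a CYP3A4 promoter-driven luciferase. After a 24-hour compound exposure, cells received CYP3A4 luciferin substrate at 3uM final for 3 hours, and light output was then recorded.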

[20] = qHTS assay to identify small molecule antagonists of the estrogen receptor alpha (ER-alpha) signaling pathway using the BG1 cell line (AID 743080; calls by dose curve;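 further: BG1 cells stimulated with 17beta-estradiol alongside compound; series mostly up to about 70 µM; nearly all actives have a fitted effect of over 25% in size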)
In short: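 BG1-Luc-4E2 cells (endogenous full-length ER-alpha, stable 4×ERE-luciferase) were starved 5 days in phenol-red-free medium with 10% charcoal-stripped FBS, plated 24 h, then given compound plus 17beta-estradiol for 21.5 h at 37 C; ONE-Glo luminescence read after 30 min.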

Peroxisome proliferator-activated receptor gamma (Homo sapiens), sequence (P37231 whole entry, looked up): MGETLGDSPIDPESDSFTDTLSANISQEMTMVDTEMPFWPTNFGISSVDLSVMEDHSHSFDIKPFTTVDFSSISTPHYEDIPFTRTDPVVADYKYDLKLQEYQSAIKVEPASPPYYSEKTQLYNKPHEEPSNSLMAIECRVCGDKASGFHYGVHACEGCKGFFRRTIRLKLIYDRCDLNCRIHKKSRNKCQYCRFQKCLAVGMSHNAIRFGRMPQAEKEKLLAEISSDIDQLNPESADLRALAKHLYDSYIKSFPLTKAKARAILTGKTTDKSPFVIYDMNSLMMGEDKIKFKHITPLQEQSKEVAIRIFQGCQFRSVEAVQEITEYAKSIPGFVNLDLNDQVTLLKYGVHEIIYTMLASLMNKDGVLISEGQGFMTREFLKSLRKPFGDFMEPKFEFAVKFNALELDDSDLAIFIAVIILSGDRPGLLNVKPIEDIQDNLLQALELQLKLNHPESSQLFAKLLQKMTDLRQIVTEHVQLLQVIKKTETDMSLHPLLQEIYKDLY
Estrogen receptor (Homo sapiens), sequence (P03372 whole entry, looked up): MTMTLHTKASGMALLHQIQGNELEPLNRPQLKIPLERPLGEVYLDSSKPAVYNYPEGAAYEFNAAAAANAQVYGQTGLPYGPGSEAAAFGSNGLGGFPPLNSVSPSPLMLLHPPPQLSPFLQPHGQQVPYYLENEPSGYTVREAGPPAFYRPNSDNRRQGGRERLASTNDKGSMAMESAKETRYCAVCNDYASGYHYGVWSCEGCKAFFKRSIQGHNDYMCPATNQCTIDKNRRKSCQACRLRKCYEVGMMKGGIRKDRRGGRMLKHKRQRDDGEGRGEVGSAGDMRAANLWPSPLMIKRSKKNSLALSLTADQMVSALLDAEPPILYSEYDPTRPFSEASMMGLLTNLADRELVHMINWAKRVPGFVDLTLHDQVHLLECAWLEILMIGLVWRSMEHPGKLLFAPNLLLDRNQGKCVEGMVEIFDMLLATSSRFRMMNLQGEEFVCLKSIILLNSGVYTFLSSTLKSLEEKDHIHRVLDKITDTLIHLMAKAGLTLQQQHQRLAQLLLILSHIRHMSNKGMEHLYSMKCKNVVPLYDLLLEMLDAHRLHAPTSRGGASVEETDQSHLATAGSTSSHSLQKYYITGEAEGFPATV

In the case of `CCN(CC)C(=O)N[C@H]1C[C@@H]2c3cccc4[nH]cc(c34)C[C@H]2N(C)C1`, the Potency [1] is reported as “inactive”, the Potency [2] is reported as “inactive” and the Potency [3] is reported as “inactive”. The outcome [4] was “inactive”, the Potency [5] was 29.8 µM (active) and the Potency [6] was “inactive”. For the same compound, the Potency [7] was “inactive”, the Potency [8] was “inactive” and the Potency [9] was “inactive”. For the same compound, the Potency [10] was “inactive”, the Potency [11] was “inactive” and the Potency [12] was “inactive”. The Potency [13] was “inactive”.
In the case of `CC(=O)O[C@H]1C[C@H](O[C@H]2[C@@H](O)C[C@H](O[C@H]3[C@@H](O)C[C@H](O[C@H]4CC[C@@]5(C)[C@H](CC[C@@H]6[C@@H]5C[C@@H](O)[C@]5(C)[C@@H](C7=CC(=O)OC7)CC[C@]65O)C4)O[C@@H]3C)O[C@@H]2C)O[C@H](C)[C@H]1O[C@@H]1O[C@H](CO)[C@@H](O)[C@H](O)[C@H]1O`, the Potency [3] is reported as “inactive”, the outcome [4] is reported as “inactive” and the Potency [5] is reported as 0.75 µM (active). For the same compound, the Potency [14] was 0.668 µM (active), the Potency [6] was 0.0756 µM (active) and the Potency [8] was “inactive”. The Potency [15] was “inactive”, the Potency [9] was “inactive” and the Potency [11] was “inactive”. For the same compound, the Potency [12] was “inactive”.
With `C[C@]12C[C@H]3S[C@H]3C[C@@H]1CC[C@@H]1[C@@H]2CC[C@]2(C)[C@@H](O)CC[C@@H]12` the Potency [3] was “inactive”, the outcome [4] was “inactive” and the Potency [16] was “inactive”. For the same compound, the Potency [7] was “inactive”, the Potency [8] was “inactive” and the Potency [15] was “inactive”. For the same compound, the Potency [9] was “inactive”, the Potency [10] was “inactive” and the Potency [17] was 0.256 µM [inconclusive] (active). For the same compound, the Potency [18] was 0.143 µM (active), the Potency [11] was “inactive” and the Potency [12] was “inactive”. For the same compound, the Potency [13] was “inactive” and the Potency [19] was “inactive”.
For `C#CC(C)(O)CC` (centres undefined), the Potency [1] was “inactive”, the Potency [2] was “inactive” and the Potency [3] was “inactive”. For the same compound, the outcome [4] was “inactive”, the Potency [5] was “inactive” and the Potency [16] was “inactive”. For the same compound, the Potency [14] was “inactive”, the Potency [6] was “inactive” and the Potency [7] was “inactive”. For the same compound, the Potency [15] was “inactive”, the Potency [9] was “inactive” and the Potency [10] was “inactive”. The Potency [17] was “inactive”, the Potency [18] was “inactive” and the Potency [20] was “inactive”. The Potency [11] was “inactive”, the Potency [12] was “inactive” and the Potency [13] was “inactive”. For the same compound, the Potency [19] was “inactive”.
In the case of `CCN(CC)CCO[C@H]1CC[C@@]2(C)C(=CC[C@@H]3[C@@H]2CC[C@]2(C)C(=O)CC[C@@H]32)C1`, the outcome [4] is reported as “inactive”, the Potency [5] is reported as 1.33 µM (active) and the Potency [16] is reported as 0.531 µM (active). The Potency [14] was 1.33 µM (active), the Potency [6] was “inactive” and the Potency [7] was “inactive”. The Potency [8] was “inactive”, the Potency [15] was 21.1 µM (active) and the Potency [9] was “inactive”. For the same compound, the Potency [17] was “inactive”, the Potency [18] was “inactive” and the Potency [20] was “inactive”. For the same compound, the Potency [11] was “inactive”, the Potency [12] was “inactive” and the Potency [13] was “inactive”. The Potency [19] was 7.94 µM (active).
In the case of `CCON=O`, the Potency [3] is reported as “inactive”, the outcome [4] is reported as “inactive” and the Potency [5] is reported as “inactive”. The Potency [16] was “inactive”, the Potency [14] was “inactive” and the Potency [6] was “inactive”. For the same compound, the Potency [7] was “inactive”, the Potency [8] was “inactive” and the Potency [15] was “inactive”. For the same compound, the Potency [9] was “inactive”, the Potency [10] was “inactive” and the Potency [17] was “inactive”. For the same compound, the Potency [20] was “inactive”, the Potency [11] was “inactive” and the Potency [12] was “inactive”. For the same compound, the Potency [13] was “inactive” and the Potency [19] was “inactive”.
In the case of `C[C@@H](Cc1ccccc1)NCCC(c1ccccc1)c1ccccc1`, the Potency [1] is reported as “inactive”, the Potency [3] is reported as “inactive” and the Potency [5] is reported as 3.59 µM (active). For the same compound, the Potency [14] was 7.17 µM (active), the Potency [6] was “inactive” and the Potency [8] was 11.4 µM (active). The Potency [10] was “inactive”, the Potency [17] was “inactive” and the Potency [18] was “inactive”. The Potency [20] was “inactive” and the Potency [19] was 12.6 µM (active).
With `F/C(COc1ccc2c(c1)[nH]c1ccccc12)=C1/CN2CCC1CC2` the Potency [3] was “inactive”, the outcome [4] was “inactive” and the Potency [5] was 5.96 µM (active). The Potency [16] was 8.41 µM (active), the Potency [14] was 7.5 µM (active) and the Potency [6] was “inactive”. The Potency [7] was “inactive”, the Potency [8] was 7.5 µM (active) and the Potency [15] was 8.41 µM (active). For the same compound, the Potency [17] was “inactive”, the Potency [18] was “inactive” and the Potency [12] was 21.1 µM (active). For the same compound, the Potency [19] was “inactive”.
In the case of `C[C@]12CC[C@H]3[C@@H](CCC4=CC(=O)CC[C@@]43C)[C@@H]1CC[C@H]2O`, the Potency [2] is reported as “inactive”, the Potency [3] is reported as “inactive” and the outcome [4] is reported as “inactive”. The Potency [5] was 23.7 µM (active), the Potency [14] was 29.8 µM (active) and the Potency [6] was “inactive”. For the same compound, the Potency [7] was “inactive”, the Potency [9] was “inactive” and the Potency [10] was “inactive”. The Potency [11] was “inactive”, the Potency [12] was “inactive” and the Potency [13] was “inactive”. The Potency [19] was “inactive”.
With `CO[C@H]1[C@@H](O)C[C@H](O[C@H]2[C@@H](O)C[C@H](O[C@H]3[C@@H](O)C[C@H](O[C@H]4CC[C@@]5(C)[C@H](CC[C@@H]6[C@@H]5C[C@@H](O)[C@]5(C)[C@@H](C7=CC(=O)OC7)CC[C@]65O)C4)O[C@@H]3C)O[C@@H]2C)O[C@@H]1C` the Potency [2] was 0.0841 µM (active), the Potency [3] was “inactive” and the Potency [5] was 0.531 µM (active). For the same compound, the Potency [16] was 0.668 µM (active), the Potency [14] was 0.668 µM (active) and the Potency [8] was “inactive”. The Potency [15] was “inactive”, the Potency [9] was “inactive” and the Potency [17] was “inactive”. For the same compound, the Potency [11] was “inactive” and the Potency [19] was “inactive”.
In the case of `CN(C)CCCCCCN(C)C` (tested in a mixture with another compound), the Potency [2] is reported as “inactive”, the Potency [3] is reported as “inactive” and the outcome [4] is reported as “inactive”. For the same compound, the Potency [5] was “inactive”, the Potency [16] was “inactive” and the Potency [14] was “inactive”. For the same compound, the Potency [7] was “inactive”, the Potency [8] was “inactive” and the Potency [15] was “inactive”. The Potency [9] was “inactive”, the Potency [11] was “inactive” and the Potency [12] was “inactive”.
In the case of `Clc1ccc(C(Cn2ccnc2)OCc2csc3c(Cl)cccc23)c(Cl)c1` (centres undefined), the Potency [3] is reported as “inactive”, the outcome [4] is reported as “inactive” and the Potency [5] is reported as 12.7 µM (active). The Potency [7] was “inactive”, the Potency [10] was “inactive” and the Potency [20] was “inactive”. The Potency [11] was “inactive”, the Potency [12] was “inactive” and the Potency [13] was “inactive”. The Potency [19] was 3.98 µM (active).
